# Results taken from PubChem BioAssay.
# Calls of active or inactive are those of the source. Rule as the data show it, unless noted: active = inhibition above about 80%; inactive = the rest.
# Tests used:
# [1] = growth inhibition, single agent or in combination, cell-based, chromothripsis tumors, cisplatin or BGB combos (AID 1671449); details: LFS_MB_P medulloblastoma cells;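 also: cells exposed for 96 hours; 0% = vehicle DMSO and 100% = killing by high DMSO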
# [2] = growth inhibition, single agent and combos, cell-based, chromothripsis tumors, cisplatin or BGB combos (AID 1671450); details: HDN33 neuroblastoma cells, stronger effect = higher value;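 also: cells exposed to compound for four days; 0% = vehicle DMSO and 100% = cell killing by high DMSO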
# [3] = growth inhibition, single agents and combos, ICB984, cell-based, cisplatin or BGB combos, synergistic combos for chromothripsis tumors (AID 1671451; call rule not given here;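 also: cells exposed for 96 hours before readout; 0% = vehicle DMSO and 100% = killing by high DMSO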); details: ICB984 medulloblastoma cells, drug combinations, stronger effect = higher value
# [4] = growth inhibition, single agents and combos, LFS_MB_1R, cell-based, cisplatin or BGB combos, synergistic combos for chromothripsis tumors (AID 1671452); details: LFS_MB_1R medulloblastoma cells, stronger effect = higher value;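 also: cells exposed for 96 hours before readout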
# [5] = growth inhibition, single agents and combos, HTB85, cell-based, BGB or cisplatin IC20 combos, synergistic combos for chromothripsis tumors (AID 1671453); details: HTB85 osteosarcoma cells, drug combinations, stronger effect = higher value;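 also: cells exposed for 96 hours before readout; 0% = vehicle DMSO and 100% = high DMSO killing control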
# [6] = growth inhibition, single agents and combos, CRL2098, cell-based, BGB or cisplatin IC20 combos, synergistic combos for chromothripsis tumors (AID 1671454); details: CRL2098 osteosarcoma cells, drug combinations, stronger effect = higher value;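 also: cells exposed for 96 h before readout; 0% = vehicle DMSO and 100% = killing by high DMSO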
# [7] = growth inhibition, single agents and combos, HD-MB03, cell-based, BGB or cisplatin IC20 combos, synergistic combos for chromothripsis tumors (AID 1671455; in the data active = inhibition above about 83%;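 also: 0% = vehicle DMSO and 100% = high DMSO as cytotoxic control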); details: HD-MB03 medulloblastoma cells, stronger effect = higher value
# [8] = growth inhibition, single agents and combos, UWB1.289, cell-based, BGB or cisplatin combos, synergistic combos for chromothripsis tumors (AID 1671456); details: UWB1.289 ovarian carcinoma cells, stronger effect = higher value;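 also: cells exposed to compound for four days; 0% = vehicle DMSO and 100% = killing by high DMSO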
# [9] = growth inhibition, single agents and combos, LFS_MB_2R, cell-based, cisplatin combos, synergistic combos for chromothripsis tumors (AID 1671457); details: LFS_MB_2R medulloblastoma cells, stronger effect = higher value;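 also: cells exposed to compound for four days before readout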
# [10] = growth inhibition, MDA-MB-436, cell-based, BGB or cisplatin combos, synergistic combos for chromothripsis tumors (AID 1671458; call rule not given here;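 also: cells exposed for 96 hours; 0% = vehicle DMSO and 100% = killing by high DMSO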); details: MDA-MB-436 breast carcinoma growth inhibition, drug combinations, stronger effect = higher value
# [11] = UWB1.289_BRCA1 ovarian cancer growth, cell-based, BGB or cisplatin combinations (AID 1671459); details: UWB1.289 BRCA1 ovarian carcinoma, drug combinations, stronger effect = higher value
# [12] = drug combination toxicity in non-malignant astrocytes – cell-based, BGB or cisplatin IC20 combos, cytotoxicity control for chromothriptic childhood tumor combination screen (AID 1671460); details: Human astrocytes, viability inhibition, drug combinations, at 0.5 µM, stronger effect = higher value;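 also: cells exposed to compounds for 96 hours before viability readout; 0% = vehicle and 100% = killing control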
# [13] = BT084 cell growth, single and combined drugs, ICGC_MB145, cisplatin and BGB IC40 combos (AID 1671461); details: BT084 medulloblastoma cells, drug combinations, stronger effect = higher value;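 also: cells exposed to drugs for 96 hours; 0% = vehicle DMSO and 100% = high DMSO full killing control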
# [14] = RCMB18 cell growth, single agent and combined, cisplatin and BGB IC40 combos (AID 1671462); details: RCMB18 medulloblastoma cells, stronger effect = higher value;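 also: cells exposed to compound for four days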
# [15] = CRL1545 cell growth, single agent and combined, cisplatin and BGB IC20 combos (AID 1671464); details: CRL1545 osteosarcoma cells, stronger effect = higher value;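 also: cells exposed to compound for 96 hours before readout; 0% = vehicle DMSO and 100% = high DMSO killing control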
# [16] = at 0.5 µM, stronger effect = higher value
# [17] = measured here: combination with BGB IC20, at 0.005 µM
# [18] = measured here: combination with BGB IC40, at 0.005 µM
# [19] = measured here: combination with BGB IC40, at 0.05 µM
# [20] = measured here: combination with cisplatin, at 0.5 µM, stronger effect = higher value
# [21] = measured here: combination with cisplatin, at 5 µM, stronger effect = higher value
# [22] = measured here: with BGB IC20 combination, at 0.5 µM
# [23] = measured here: with cisplatin IC20 combination, at 0.5 µM
# [24] = measured here: 5 uM single agent, at 5 µM
# [25] = measured here: combination with cisplatin, at 0.5 µM
# [26] = measured here: combination with cisplatin, at 5 µM
# [27] = measured here: with BGB IC20, at 0.5 µM
# [28] = measured here: with BGB IC20, at 5 µM
# [29] = measured here: with cisplatin IC20, at 0.5 µM
# [30] = measured here: with cisplatin IC20, at 5 µM
# [31] = measured here: combination with BGB at IC20, at 0.5 µM
# [32] = measured here: combination with cisplatin at IC20, at 0.5 µM
# [33] = measured here: combo with BGB at IC20, at 0.5 µM
# [34] = measured here: combo with cisplatin at IC20, at 0.5 µM
# [35] = measured here: inhibition with BGB combination, at 0.05 µM
# [36] = measured here: inhibition with cisplatin combination, at 0.05 µM
# [37] = measured here: BGB combination, at 0.5 µM
# [38] = measured here: BGB combination, at 5 µM
# [39] = measured here: cisplatin combination, at 0.5 µM
# [40] = measured here: cisplatin combination, at 5 µM
# [41] = BGB combination, concentration series, at 5 µM
# [42] = cisplatin combination, concentration series, at 5 µM
# [43] = measured here: combo with BGB IC20
# [44] = measured here: combo with cisplatin IC20
# [45] = cisplatin combination, at 0.5 µM
# [46] = measured here: BGB IC40 combination 0.05 uM, at 0.05 µM
# [47] = measured here: BGB IC40 combination, at 0.05 µM
structure (smiles),measurement,setting,value
CC(C)c1ccc(-c2cc(=O)c3ccccc3o2)cc1,inhibition,[1]; [16],-1.02% (inactive)
same,inhibition,[1]; [17],-13.4%
same,inhibition,[1]; [18],-27.4%
same,inhibition,[1]; [19],8.34%
same,inhibition,[1]; [20],64.5%
same,inhibition,[1]; [21],60.2%
same,inhibition,"[2]; BGB combo, at 5 µM",30.8%
same,inhibition,[2]; at 0.5 µM,-12.3% (inactive)
same,inhibition,"[2]; cisplatin combo, at 5 µM",30.4%
same,inhibition,[2]; [22],-6.46%
same,inhibition,[2]; [23],-22.2%
same,inhibition,"[2]; single agent, at 5 µM",42.1%
same,inhibition,"[3]; BGB IC20 combo, at 0.005 µM",5.4%
same,inhibition,"[3]; BGB IC40 combo, at 0.005 µM",-31.5%
same,inhibition,"[3]; BGB IC40 combo, at 0.05 µM",14.8%
same,inhibition,[3]; at 0.5 µM,-18.8% (inactive)
same,inhibition,"[3]; cisplatin combo, at 0.05 µM",11.4%
same,inhibition,"[3]; cisplatin combo, at 0.5 µM",-24.5%
same,inhibition,"[3]; cisplatin combo, at 5 µM",-45%
same,inhibition,[3]; [24],-10.3%
same,inhibition,[4]; at 0.5 µM,-36.4% (inactive)
same,inhibition,[4]; [19],-28.3%
same,inhibition,[4]; [25],-81.6%
same,inhibition,[4]; [26],18.3%
same,inhibition,[5]; at 0.5 µM,-40.2% (inactive)
same,inhibition,[5]; [27],-39.8%
same,inhibition,[5]; [28],1.8%
same,inhibition,[5]; [29],-59.9%
same,inhibition,[5]; [30],17.5%
same,inhibition,"[5]; single agent, at 5 µM",16.9%
same,inhibition,[6]; at 0.5 µM,-58.5% (inactive)
same,inhibition,[6]; [31],-35.3%
same,inhibition,[6]; [32],-37.3%
same,inhibition,[7]; at 0.5 µM,-10% (inactive)
same,inhibition,[7]; [33],-14%
same,inhibition,[7]; [34],-4.48%
same,inhibition,[8]; at 0.5 µM,-15.3% (inactive)
same,inhibition,[8]; [35],-31.9%
same,inhibition,[8]; [36],-16.9%
same,inhibition,[9]; at 0.5 µM,-14.3% (inactive)
same,inhibition,[9]; [25],-16.1%
same,inhibition,[9]; [26],41.6%
same,inhibition,[10]; at 0.5 µM,-11.1% (inactive)
same,inhibition,[10]; [37],-14.1%
same,inhibition,[10]; [38],27.2%
same,inhibition,[10]; [39],-11.6%
same,inhibition,[10]; [40],22.8%
same,inhibition,[11]; [41],43.9%
same,inhibition,[11]; at 0.5 µM,-16.7% (inactive)
same,inhibition,[11]; [42],32.9%
same,inhibition,[12],-3.03% (inactive)
same,inhibition,[12]; [43],2.13%
same,inhibition,[12]; [44],-6.48%
same,inhibition,[13]; at 0.5 µM,-10.1% (inactive)
same,inhibition,[13]; [45],-5.92%
same,inhibition,"[13]; cisplatin combination, at 5 µM",41.9%
same,inhibition,[13]; [46],-23.7%
same,inhibition,"[13]; single agent, at 5 µM",42.7%
same,inhibition,[14]; at 0.5 µM,-14% (inactive)
same,inhibition,"[14]; cisplatin combo, at 5 µM",35.3%
same,inhibition,[14]; [47],-32.1%
same,inhibition,[14]; [25],-17.3%
same,inhibition,"[14]; single agent, at 5 µM",35%
same,inhibition,[15]; at 0.5 µM,-29.6% (inactive)
same,inhibition,[15]; [22],-34%
same,inhibition,[15]; [23],-27.5%
same,inhibition,"[15]; single agent, at 0.05 µM",-43.4%
same,inhibition,"[15]; single agent, at 5 µM",26.5%
O=C(CCCCCCC(=O)Nc1ccc(I)cc1)NO,inhibition,[1]; [16],14.6% (inactive)
same,inhibition,[1]; [17],-13.9%
same,inhibition,[1]; [18],-26.4%
same,inhibition,[1]; [19],-4.26%
same,inhibition,[1]; [20],55%
same,inhibition,[1]; [21],112%
same,inhibition,"[2]; BGB combo, at 5 µM",92.7%
same,inhibition,[2]; at 0.5 µM,2.25% (inactive)
same,inhibition,"[2]; cisplatin combo, at 5 µM",96.8%
same,inhibition,[2]; [22],2.67%
same,inhibition,[2]; [23],4.68%
same,inhibition,"[2]; single agent, at 5 µM",96.1%
same,inhibition,"[3]; BGB IC20 combo, at 0.005 µM",-14%
same,inhibition,"[3]; BGB IC40 combo, at 0.005 µM",-21.6%
same,inhibition,"[3]; BGB IC40 combo, at 0.05 µM",79.6%
same,inhibition,[3]; at 0.5 µM,-43% (inactive)
same,inhibition,"[3]; cisplatin combo, at 0.05 µM",78.8%
same,inhibition,"[3]; cisplatin combo, at 0.5 µM",-63.2%
same,inhibition,"[3]; cisplatin combo, at 5 µM",-38.3%
same,inhibition,[3]; [24],-6.51%
same,inhibition,[4]; at 0.5 µM,4.61% (inactive)
same,inhibition,[4]; [19],-30%
same,inhibition,[4]; [25],7%
same,inhibition,[4]; [26],97.8%
same,inhibition,[5]; at 0.5 µM,-14.1% (inactive)
same,inhibition,[5]; [27],-30.7%
same,inhibition,[5]; [28],58%
same,inhibition,[5]; [29],-7.38%
same,inhibition,[5]; [30],98.3%
same,inhibition,"[5]; single agent, at 5 µM",68.5%
same,inhibition,[6]; at 0.5 µM,-40.1% (inactive)
same,inhibition,[6]; [31],-46.1%
same,inhibition,[6]; [32],-23.5%
same,inhibition,[7]; at 0.5 µM,12.8% (inactive)
same,inhibition,[7]; [33],5.06%
same,inhibition,[7]; [34],20.3%
same,inhibition,[8]; at 0.5 µM,14.7% (inactive)
same,inhibition,[8]; [35],-32%
same,inhibition,[8]; [36],-13.2%
same,inhibition,[9]; at 0.5 µM,-12.8% (inactive)
same,inhibition,[9]; [25],3.62%
same,inhibition,[9]; [26],99%
same,inhibition,[10]; at 0.5 µM,-16.9% (inactive)
same,inhibition,[10]; [37],-27.7%
same,inhibition,[10]; [38],49.2%
same,inhibition,[10]; [39],-20.6%
same,inhibition,[10]; [40],53.6%
same,inhibition,[11]; [41],84.7%
same,inhibition,[11]; at 0.5 µM,7.03% (inactive)
same,inhibition,[11]; [42],105%
same,inhibition,[12],29.2% (inactive)
same,inhibition,[12]; [43],30.5%
same,inhibition,[12]; [44],21.3%
same,inhibition,[13]; at 0.5 µM,12.2% (inactive)
same,inhibition,[13]; [45],29.6%
same,inhibition,"[13]; cisplatin combination, at 5 µM",105%
same,inhibition,[13]; [46],-26.1%
same,inhibition,"[13]; single agent, at 5 µM",103%
same,inhibition,[14]; at 0.5 µM,20.3% (inactive)
same,inhibition,"[14]; cisplatin combo, at 5 µM",94.9%
same,inhibition,[14]; [47],-10.7%
same,inhibition,[14]; [25],54.3%
same,inhibition,"[14]; single agent, at 5 µM",85.9%
same,inhibition,[15]; at 0.5 µM,46.9% (inactive)
same,inhibition,[15]; [22],39.3%
same,inhibition,[15]; [23],50.7%
same,inhibition,"[15]; single agent, at 0.05 µM",-7.66%
same,inhibition,"[15]; single agent, at 5 µM",95.3%
